# Compounds with a hit are over-represented: about 21% of the library has one in this group of screens.
# RORgamma inh = inhibitors of mouse ROR gamma transcriptional activity | P51450 | Drosophila S2 Gal4-RORgamma UAS-luciferase reporter, 20 h | Potency, µM (highest dose often 53.6 µM), inactives show at the highest dose activity change, negative = inhibition, usual class: inhibitors | 310,000 compounds, 5.4% hits; further: potency means the concentration at half of the fitted maximal effect; nearly all actives have a fitted effect of over 60% in size
# Target sequence (P51450 whole entry, looked up, the tested form may be a part): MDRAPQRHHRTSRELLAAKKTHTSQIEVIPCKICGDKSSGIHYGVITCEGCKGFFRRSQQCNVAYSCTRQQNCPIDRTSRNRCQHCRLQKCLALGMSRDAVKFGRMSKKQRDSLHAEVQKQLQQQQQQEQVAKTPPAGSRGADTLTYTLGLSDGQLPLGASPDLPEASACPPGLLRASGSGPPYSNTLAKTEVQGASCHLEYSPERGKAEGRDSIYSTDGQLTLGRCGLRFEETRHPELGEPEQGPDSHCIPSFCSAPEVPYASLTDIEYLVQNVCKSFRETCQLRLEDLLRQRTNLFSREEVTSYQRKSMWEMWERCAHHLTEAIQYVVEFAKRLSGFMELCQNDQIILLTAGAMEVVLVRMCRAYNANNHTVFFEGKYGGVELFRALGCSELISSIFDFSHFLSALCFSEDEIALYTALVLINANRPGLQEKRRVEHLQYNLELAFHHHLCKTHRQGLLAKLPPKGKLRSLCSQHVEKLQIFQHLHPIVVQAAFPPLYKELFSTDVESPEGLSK
#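 In this cell-based reporter format, copper sulfate (700 uM final) drives Gal4–ROR gamma fusion expression from a metallothionein promoter in Drosophila Schneider cells; compounds preincubated 1 hr, reporter read after 20 hr at ambient temperature.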
# VP16 counter = Gal4-VP16 reporter inhibition counter-screen; Potency, µM (highest dose often 53.6 µM), inactives show top-dose activity, negative = inhibition, usual class: inhibitors; 310,000 compounds, 3.5% hits; Drosophila S2 Gal4-VP16 UAS-luciferase, luminescence, 20 h; AID 2546;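 further: Gal4-VP16 expression switched on by copper sulfate through the metallothionein promoter; potency means the concentration at half of the fitted maximal effect; nearly all actives have a fitted effect of over 50% in size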
# IL-1B inflam inh = inflammasome signaling inhibition, IL-1 beta readout; THP-1 LPS/ATP IL-1B secretion, AlphaLISA, 16 h; active compounds read low; activity change, % at 57.5 µM; 360,000 compounds, 4.7% hits; AID 743279; in the data active means activity change below about -50%; inconclusive means mostly about -30% to -49%
#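 THP-1 cells pretreated 1 hr with compounds (up to 57.5 uM final), then stimulated with LPS (250 ng/mL final) plus ATP (1.25 mM final); secreted IL-1B measured by AlphaLISA after 16 hr, decreased signal indicating inhibition.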
# ELG1 repair inh = blocks ELG1-dependent DNA repair in HEK293T cells | HEK293T ELG1-luciferase reporter, luminescence, 16 h; DNA damage induced by 5-fluorouridine | Potency, µM (top dose mostly 46.1 µM), for the others: top-dose activity change, negative = inhibition, most hits filed as inhibitors | 330,000 compounds, 2.3% hits | AID 504467; further: potency means the concentration at half of the fitted maximal effect; nearly all actives have a fitted effect of over 55% in size
#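 HEK293T cells expressing luciferase-tagged ELG1 (2,000/well) received 5-Fluorouridine plus compound or DMSO for 16 hr at 37 °C. Luciferase was read by ONE-Glo luminescence after 30 min at room temperature.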
# DT40 TDP1 CPT = growth inhibition of DT40 Tdp1-/-;hTDP1 cells with camptothecin (screen for TDP1 inhibitors); chicken DT40 Tdp1-/-;hTDP1 cells + 20 nM CPT, ATP luminescence, 48 h; Potency, µM (series often up to 46.2 µM), without a hit: at the top dose activity change, negative = growth inhibition, actives largely listed as inhibitors; 420,000 compounds, 12% hits; further: potency means the concentration at half of the fitted maximal effect; nearly all actives have a fitted effect of over 55% in size
#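 Cell growth measured by CellTiter-Glo luminescence after a minimum 48 h, 37 C compound exposure with 20 nM CPT in Tdp1-knockout DT40 cells stably expressing hTDP1, seeded 400/well; qHTS titration format.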
# DT40 TDP1 no CPT = qHTS for Inhibitors of human tyrosyl-DNA phosphodiesterase 1 (TDP1): qHTS in cells in absence of CPT; DT40 Tdp1-/- hTDP1 cells, no CPT, ATP luminescence, 48 h; Potency, µM (doses to about 46.2 µM), for inactives: at the highest dose activity change, negative = growth inhibition, actives largely listed as inhibitors; 420,000 compounds, 15% hits; further: potency means the concentration at half of the fitted maximal effect; nearly all actives have a fitted effect of over 55% in size
#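 Luminescent ATP content (CellTiter-Glo) served as the growth readout. Knockout chicken DT40 cells expressing human TDP1 were exposed to compounds without camptothecin for a minimum 48 hr at 37 °C.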
# * marks the source's active call; other numbers are inactive results; ? = inconclusive; / = not tested or not shown; [ ] = dose if it differs, or a comment. Unless noted, the call rests on the fitted dose curve; in most records, active means well fitted curve in the direction sought with a large enough effect; inconclusive means small, poorly fitted or top-dose-only effect, or another doubt; inactive means no such curve, though single readings can be large; an effect the other way counts as inactive or inconclusive. On the % scale 0 is the no-effect control and ±100 the full control effect.
SMILES,RORgamma inh,VP16 counter,IL-1B inflam inh,ELG1 repair inh,DT40 TDP1 CPT,DT40 TDP1 no CPT
O=C(NCc1cccc(C(F)(F)F)c1)c1csc(COCCO)n1,/,/,12,/,4%,-6%
Cc1nn(-c2ccccn2)c2c1C(=O)CC(C)(C)C2N=[N+]=[N-] (centres undefined),/,/,-29,/,?,?
O=C(Nc1ccccc1C(=O)NCc1ccco1)c1ccco1,-6%,4%,-9,6%,-1%,1%
COc1ccc(C(NC(C)=O)c2cc(Cl)c3cccnc3c2O)cc1 (centres undefined),2µM*,1.6µM*,256,?,8.2µM*,8.2µM*
CCN(CC)c1nc(-c2ccccc2Cl)c2cc(Br)ccc2n1,/,/,/,/,-22%,?
COc1cccc(-c2cc(-c3cccnc3)nc(N)c2C#N)c1,12%,-10%,?,-1%,2%,-9%
O=C(NNc1nc2cc3c(cc2s1)OCO3)c1ccccc1,5µM*,?,-17,?,-10%,?
COc1ccc(NC(=O)C(Cc2cc(C)cc(C)c2)C(C)C(=O)O)cc1 (centres undefined),-23%,-10%,5,1%,4%,-15%
O=C(NNC(=S)Nc1ccccc1)c1cccc(Br)c1,-30%,-16%,32,?,-12%,-25%
CCCOc1cccc(C2c3c(oc4ccc(F)cc4c3=O)C(=O)N2c2nc(C)c(C(C)=O)s2)c1 (centres undefined),/,/,/,/,13µM*,15µM*
CC(=O)Nc1ccc(S(=O)(=O)NCCC(=O)OCC(=O)NCc2ccccc2)cc1,/,/,23,10%,0%,-12%
Cc1nc(SCC(=O)N2CCCCCC2)c2c(=O)n(C)c(=O)n(CC(C)C)c2n1,/,/,-29,/,?,13µM*
COc1ccc(-n2ncc(C(=O)Nc3ccc(C)cc3Cl)c2C2CCN(C(=O)OC(C)(C)C)CC2)cc1,/,/,/,/,16µM*,16µM*
O=C(c1cnn2c(C(F)F)cc(-c3ccccc3)nc12)N1CCc2ccccc21,11%,8%,51,?,18µM*,?
Cc1ccc(NS(=O)(=O)c2ccc(Cl)c(C(=O)Nc3ccccc3-c3nc4ccccc4[nH]3)c2)cc1C,?,-9%,-13,9.2µM*,7.3µM*,8.2µM*
COc1ccc(Cl)cc1NC(=O)CN(c1cccc(C)c1C)S(=O)(=O)c1ccccc1,/,/,/,/,23µM*,23µM*
Cc1c(CC(=O)N2CCCCC2)c(=O)oc2c(C)c(O)ccc12,/,/,/,/,-11%,-8%
COc1ccc([C@H]2CC(=O)C=C(c3ccc(Cl)c(C(F)(F)F)c3)C2)cc1OC,/,/,-56*,?,?,?
Cc1cccc(CNC(=O)c2cnn(-c3nccc(-c4cc5ccccc5o4)n3)c2C2CC2)n1,/,/,/,/,-1%[9.04 µM],?
O=C(NCCc1cccc(Cl)c1)c1cc([N+](=O)[O-])ccc1Cl,26%,-6%,-14,15%,3%,-13%
COc1ccc(OCC(=O)Nn2c(-c3ccc(C)cc3)nc3ccccc3c2=O)cc1,-37%,6.3µM*,14,-1%,?,?
Oc1ccc(N=Nc2n[nH]c(-c3ccccc3)n2)cc1,?,-27%,17,?,-3%,?
O=C(C1CCCCC1)N1CC(=O)N2CCc3ccccc3[C@@H]2C1,3%[16.9 µM],-1%[17 µM],/,/,/,/
COc1cc(NC(=O)c2n[nH]c(=O)c3ccccc23)cc(OC)c1,-3%,2%,-6,?,-11%,-6%
COc1ccc(NC(=O)c2cc([N+](=O)[O-])ccc2N2CCCCC2)cc1OC,/,/,12,?,21µM*,?
SMILES,RORgamma inh,VP16 counter,IL-1B inflam inh,ELG1 repair inh,DT40 TDP1 CPT,DT40 TDP1 no CPT
COc1cc(NC(=O)c2ccc(COc3ccccc3Br)o2)cc(OC)c1OC,13%,0%,-16,?,?,23µM*
CCOc1ccccc1CN1CCC(n2nccc2NC(=O)CCCc2ccccc2)CC1,-2%,-8%,?,?,?,18µM*
CCn1c(C)nc2cc(-c3nc4n(n3)Cc3ccccc3-4)ccc21,0.89µM*,0.045µM*,?,?,6.5µM*,7.3µM*
CC(C)(C)OC(=O)NC(Cc1ccccc1)C(=O)NC1COC2CC(n3cc(F)c(=O)[nH]c3=O)OC12 (centres undefined),43%,4%,/,/,/,/
O=C(O)c1ccccc1/C=N/Nc1nc(N2CCCCC2)nc(N2CCCCC2)n1,-25%,-1%,/,8%,/,/
CC(=O)Nc1ccc(NC(=O)c2nc(S(=O)(=O)Cc3ccc(F)cc3)ncc2Cl)cc1,/,/,/,/,0.73µM*,0.41µM*
Cc1cc(C(=O)CSc2nnnn2C)c(C)n1-c1cccc(F)c1,41%,-2%,-12,?,?,9.2µM*
CN1CCN(C(=O)c2cnn(-c3ccccc3)c2C2CCN(C(=O)OC(C)(C)C)CC2)CC1,/,/,/,/,-3%,-10%
COc1ccccc1N1C(=NC(=O)CCc2ccccc2)SC2CS(=O)(=O)CC21 (centres undefined),8%,-12%,7,12%,0%,7%
C[C@@H]1CN([C@H](C)CO)C(=O)CCCn2cc(nn2)CO[C@H]1CN(C)C(=O)Cc1ccccc1,/,/,-13,/,-25%,-14%
Cc1c(C(=O)NCC(C)(C)N2CCOCC2)cnn1-c1nccc(-c2cccs2)n1,/,/,/,/,21%,6%
O=c1[nH]c(CN2CCCCC2)nc2c1C1(CCCCC1)Cc1ccccc1-2,-7%,7%,14,-1%,13µM*,13µM*
O=C(Nc1cccc2ncccc12)C(c1ccccc1)c1ccccc1,16%,3%,19,14%,?,?
Cc1ccc(C(=O)N/C(=C\c2ccco2)C(=O)N2CCOCC2)cc1C,-10%,-8%,-11,21µM*,-20%,4%
CCOC(=O)N1CCN(C(=O)CSCC(=O)Nc2nc(-c3ccc(C)cc3)cs2)CC1,?,-2%,6,?,16µM*,12µM*
CCc1ccc(CNC(=O)c2cnc3sc4cc(OC)ccc4n3c2=O)cc1,/,/,/,/,3%,-12%
Cc1ccc(NC(=O)/C(=C/c2cccs2)NC(=O)c2ccco2)cc1,-7%,-8%,-5,16%,-17%,-9%
